TIM10 inh: growth inhibitors of isogenic TIM10 control yeast, primary screen, counter-screen for tim10-1 yeast inhibitor project, luminescence, uHTS; 330,000 tested, 1.4% active; inhibition, % at 10 µM; S. cerevisiae TIM10 strain growth, BacTiter-Glo luminescence, 24 h;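 active means inhibition of 40% or more at the single tested concentration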;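 further: wild-type TIM10 isogenic control strain grown at permissive 25 °C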
NALP3 yeast inh: NALP3 inflammasome inhibitors in reconstituted yeast, primary screen, luminescence, uHTS; Yeast reconstituted NLRP3/ASC/caspase-1, beta-gal luminescence, 24 h; inhibition, % at 10 µM; 330,000 tested, 0.39% active; AID 2825, 2010;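 active means inhibition of 50% or more; inactive means inhibition below 50%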;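 further: plate controls were induced DMSO wells for no effect and uninduced yeast grown without galactose for full effect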
tim10-1 inh: growth inhibitors of tim10-1 mutant yeast, primary screen, luminescence, uHTS; S. cerevisiae tim10-1 ts strain growth, BacTiter-Glo, 24 h; inhibition, % at 20 µM; 330,000 tested, 2.2% active; AID 463190, 2010;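 active means inhibition of at least 40%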;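 further: mutant grown at 25 °C; 0% = DMSO wells with yeast and 100% = wells holding no yeast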
NALP1 inh: NALP1 inflammasome inhibitors in reconstituted yeast, colorimetric, S. cerevisiae, triplicate retest; 280,000 tested, 0.61% active; inhibition, % at 10 µM; S. cerevisiae NALP1/ASC/caspase-1 growth, X-gal OD620, 72 h; in the data active means inhibition mostly above about 24%, no sharp cut-off; inactive means mostly below about 32%
tim23-1 inh: growth inhibitors of tim23-1 mutant yeast, primary screen, luminescence, uHTS | 330,000 tested, 1.3% active | inhibition, % at 20 µM | S. cerevisiae tim23-1 growth, BacTiter-Glo luminescence, 24 h | AID 463212, 2010;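 active means growth inhibition of the mutant yeast at or above 50%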;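 further: temperature-sensitive mutant grown at 25 °C; plate controls were DMSO-treated mutant yeast for no effect and medium wells lacking yeast for full effect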
tim10-1 confirm: growth inhibitors of tim10-1 mutant yeast, confirmation, single concentration, luminescence, S. cerevisiae; shares compounds with tim10-1 inh; S. cerevisiae tim10-1 ts strain growth, BacTiter-Glo, 24 h; inhibition, % at 20 µM; 7,400 tested, 56% active;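 active means inhibition of yeast growth at or above a set limit in either of two repeat tests at 20 µM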;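 further: tim10-1 mutant grown at permissive 25 °C to find synthetic lethal compounds; 0% = DMSO yeast wells and 100% = medium wells without yeast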
tim10 confirm: growth inhibitors of wild-type TIM10 yeast, confirmation, counter-screen for tim10-1 synthetic lethality project, single concentration, luminescence, S. cerevisiae; shares compounds with TIM10 inh; S. cerevisiae tim10 strain growth, BacTiter-Glo luminescence, 24 h; inhibition, % at 10 µM; 4,600 tested, 63% active; AID 463215, 2010;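 active means inhibition of yeast growth at or above a set limit in either of two replicates at 10 µM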;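 further: this counterscreen used the strain with wild-type TIM10; 0% = yeast with DMSO and 100% = medium wells lacking yeast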
* = called active by the depositor; x = not tested or not shown. Hits are enriched below; roughly 4% of the tested compounds scored in any of these assays.

SMILES	TIM10 inh	NALP3 yeast inh	tim10-1 inh	NALP1 inh	tim23-1 inh	tim10-1 confirm	tim10 confirm
Cc1nn(-c2ccccc2)c2c1C1(C(=O)N(C)c3ccccc31)C(C#N)=C(N)O2 (stereo not given)	41*	-7	67*	-14	39	54*	30
COc1cc(C(=O)OCC(=O)c2cc(C)n(C)c2C)cc(OC)c1OC	45*	2	42*	10	38	32	8
COc1cc(C)c(CN2CCC(n3nccc3NC(=O)C3CC3)CC2)cc1C	6	-1	8	7	6	x	x
COc1ccccc1/C=C/C(=O)NC(=S)N1CCN(C)CC1	-4	11	11	2	-4	x	x
O=C1NCCOC(=O)[C@H](Cc2ccc(F)cc2)C/C=C\C[C@@H]1CC(=O)N(CCO)Cc1ccccc1	4	6	-8	x	0	x	x
O=c1c2ccccc2nc(/C=C/c2ccc([N+](=O)[O-])o2)n1CCCO	59*	17	86*	-4	-16	83*	22
COC(=O)c1cc(N2C(=O)C3C(C2=O)C2(C)C=CC3(C)O2)ccc1Cl (stereo not given)	83*	-13	53*	41	18	76*	90*
Cc1cc(C)c(S(=O)(=O)N2CCN(C(=O)C3COc4ccccc4O3)CC2)c(C)c1 (stereo not given)	21	18	40*	x	44	28	x
O=C(COc1ccccc1CNCc1ccccc1)Nc1ccccc1	9	10	9	8	-14	x	x
N#CCc1nc(C(c2ccccc2)c2ccccc2)no1	19	23	23	7	31	x	x
Cc1nc2ccccc2c2oc(C(=O)NCCCN3CC(C)CC(C)C3)cc12 (stereo not given)	-4	12	-8	16	-10	x	x
CCN(CC)c1ncnc2c1ncn2Cc1c(Cl)cccc1Cl	42*	9	50*	-9	41	37*	-8
COc1ccc(-n2cc(-c3ccccc3)[n+]3c2CCCCC3)cc1	12	13	2	-8	-2	x	x
COc1ccc(C(=O)C2CCCN(C(=O)Cc3c(C)noc3C)C2)cc1OC (stereo not given)	-1	15	3	-8	10	x	x
Cc1ccc(N2CCN(C3=NC(=O)C(Cc4ccccc4)S3)CC2)cc1 (stereo not given)	3	14	-12	24	37	x	x
N/C(=N\OC(=O)Cc1ccc(-c2ccccc2)cc1)c1ccccn1	53*	18	54*	-2	30	50*	28
Clc1ccc(CNc2nc(CN3CCOCC3)nc3scc(-c4ccccc4)c23)cc1	51*	14	48*	4	45	46*	-12
Cc1nc(C)c(-c2csc(Nc3ccc(F)cc3)n2)s1	51*	-9	48*	-3	45	43*	44*
COc1cc(Cl)c(C)cc1NC(=O)c1ccccc1-n1cnnn1	1	14	9	x	8	x	x
Cc1cc(C)nc(SCc2ccc(C(=O)N/N=C3\CC(C)CC(C)(C)C3)cc2)n1 (stereo not given)	40*	6	26	16	30	x	4
Cc1ccsc1/C=N/NC(=S)NCCc1ccccc1	41*	3	54*	2	18	-17	44*
O=C(CN1CCc2ccccc21)NN1CC(=O)N(c2ccc(Cl)cc2)CC1=O	12	18	18	-23	-4	x	x
N#C/C(=C/c1ccc(N2CCCCC2)o1)c1cccc(F)c1	46*	5	55*	-4	38	51*	28
CCOc1ccc(NC(=O)COC(=O)c2ccc3c(c2)C(=O)N(CCc2ccccc2)C3=O)cc1	2	17	-11	24	0	x	x
O=C(Nc1ccc2c(c1)OCO2)C1CCCN(c2nc3ccccc3s2)C1 (stereo not given)	45*	6	48*	0	45	36*	38*
SMILES	TIM10 inh	NALP3 yeast inh	tim10-1 inh	NALP1 inh	tim23-1 inh	tim10-1 confirm	tim10 confirm
COc1ccc(S(=O)(=O)n2nc(OC(C)=O)cc2N)cc1	14	12	8	1	9	x	x
O=C1c2cccc3c([N+](=O)[O-])ccc(c23)C(=O)N1c1ccc(Cl)cn1	74*	-8	77*	6	2	66*	89*
S=C(NNc1cccc(Cl)c1)NC1CCCCC1	61*	-1	49*	-4	40	41*	55*
Cc1ccc(C)n1-c1ccc(NC(=O)c2ccccc2)cc1	-9	4	13	39	26	x	x
CN(C)CCCN(C(=O)c1ccc(Br)s1)c1nc2cc3c(cc2s1)OCCO3	56*	35	64*	x	43	60*	47*
O=C(O)CC(C(=O)Nc1ccc(F)cc1)C1CCCO1 (stereo not given)	0	4	10	x	1	x	x
O=C(N=C1SC2CS(=O)(=O)CC2N1c1cc(Cl)ccc1Cl)C1CCCO1 (stereo not given)	6	-5	-11	19	-9	x	x
CS(=O)(=O)c1[nH]nc(-c2ccccc2Cl)c1C#N	7	18	-16	x	7	x	x
CCOc1ccc(NC(=O)Cn2sc3nc(C)cc(C)c3c2=O)cc1	46*	7	83*	-10	9	90*	88*
COc1ccc(N2CCN(C(=O)COc3ncnc4ccccc34)CC2)cc1	9	11	23	16	11	x	x
CN(C)CCCN(C(=O)c1ccc(Cl)s1)c1nc2cc3c(cc2s1)OCO3	42*	22	48*	36	18	46*	23
CCOC(=O)C(=Cc1ccc(-n2ccnc2)cc1)C(=O)OCC	64*	49	73*	16	38	74*	69*
Nc1c(C(=O)NCCc2ccc(Cl)cc2)sc2ccc(S(=O)(=O)N3CCCCC3)cc12	44*	17	43*	7	41	35*	28
CN1CCCN(C(=O)CNC(=O)c2ccc(Cl)cc2Cl)CC1	-9	3	-11	x	-6	x	x
CCc1cccc(CC)c1NC(=O)CSc1nc2ccc(N3C(=O)C4C(C3=O)[C@H]3C=C[C@@H]4C3)cc2s1 (stereo not given in full)	5	2	20	34	9	x	x
CC(C)(C)C(=O)n1nc(-c2ccccc2)oc1=O	9	7	0	26	10	x	x
FC(F)(F)c1cccc(NC(=S)Nc2ccc(Cl)cc2Cl)c1	62*	-3	70*	22	46	47*	51*
CCOC(=O)CN1C(=O)S/C(=C/c2ccc(N3CCCCC3)o2)C1=O	10	17	32	-10	26	x	x
O=C(CSc1n[nH]c(=O)[nH]c1=O)N/N=C/c1ccccc1O	-7	4	13	23	2	x	x
